Assay outcomes as filed in PubChem BioAssay.
CCHF vOTU inh-1 – CCHFV vOTU protease inhibitors, primary screen, biochemical, Pep-AMC substrate, fluorescence; Crimean-Congo hemorrhagic fever virus L polyprotein viral ovarian tumor (vOTU) protease …; inhibition, % at 11.5 µM; 370,000 tested, 0.55% active; AID 651958, 2012; note: 0% = vehicle wells with enzyme and 100% = no enzyme wells
Mtb bLac sens – beta-lactam sensitization of Mtb H37Rv, H37Rv | M. tuberculosis H37Rv growth with meropenem, percent inhibition | 330,000 tested, 0.27% active | AID 434955, 2010 | inhibition, % at 25 µM; call rule not given here;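 note: growth measured after seven days incubation then overnight dye step; 0% = bacteria only wells and 100% = bacteria with antibiotic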
PfHsp40 yeast – rescue of yeast from PfHsp40 toxicity, primary screen, S. cerevisiae, ATP luminescence. S. cerevisiae expressing PfHsp40, growth rescue. growth rescue, % at 12.5 µM. 340,000 tested, 0.68% active. AID 504582, 2011; in the data active = growth rescue above about 28%, passing the limit was not always enough;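 note: yeast W303a lacking pdr1 and pdr3 grown in galactose medium; growth measured after three days at 30 °C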
Mtb hypoxia rep – PubChem AID 1159583; M. tuberculosis hypoxia-regulated fluorescent reporter, fluorescence; fluorescence inhibition, % (no concentration beside the values); 300,000 tested, 0.1% active; in the data active = fluorescence inhibition mostly above about 23%, no sharp cut-off; inactive = mostly below about 17%
RecA intein inh – Mtb RecA intein splicing inhibitors, primary screen, biochemical, fluorescence, HTS | cell-free RecA intein splicing | inhibition, % (concentration not given with the values) | 290,000 tested, 0.75% active; in the data active = inhibition above about 30%;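 note: 0% = vehicle wells and 100% = reference inhibitor control wells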
CCHF vOTU inh-2 – CCHFV vOTU protease inhibitors, confirmation, biochemical, Pep-AMC substrate, fluorescence; shares compounds with CCHF vOTU inh-1; Recombinant CCHFV vOTU; inhibition, % at 11.5 µM; 1,900 tested, 17% active
* = called active by the depositor; x = not tested or not shown. In the library only some 1.7% were active in any assay of this set; here they are far more common. Cut-off read from the data, not from the text of the source, unless noted: active = inhibition above about 30%; inactive = the rest.

SMILES	CCHF vOTU inh-1	Mtb bLac sens	PfHsp40 yeast	Mtb hypoxia rep	RecA intein inh	CCHF vOTU inh-2
CCN(C(=O)CCc1cn(CC)c2ccccc12)c1ccc(Oc2cccnc2)cc1	31*	x	x	x	x	-3
Cc1cc(C)cc(NC(=O)CN(C)CC(=O)N(CC(C)C)c2c(N)n(CC(C)C)c(=O)[nH]c2=O)c1	35*	-5	0	8	x	-27
Cc1ccc(S(=O)(=O)N2[C@@H](c3ccc(Br)cc3)C(C(=O)O)=CC[C@H]2c2ccc(Cl)c(Cl)c2)cc1	32*	2	4	0	x	9
ON=Cc1ccccc1Oc1ccc(F)cc1	x	x	x	6	x	x
CCCCn1c(NC(=O)c2ccccc2)c(C#N)c2nc3ccccc3nc21	121*	x	-1	2	x	90*
CCCn1c(N=Cc2ccc3c(c2)OCO3)nc2ccccc21	x	x	x	0	x	x
CC(=NNC(=O)CNC(=O)c1cccs1)c1ccco1	x	x	x	3	x	x
CN1c2ccccc2C(C)(C)C12C=Cc1cc(O)ccc1O2 (stereo unspecified)	8	2	4	3	6	x
CCOC(=O)C1=C(C)N=c2s/c(=C/c3cccc([N+](=O)[O-])c3O)c(=O)n2C1c1ccc(OC)cc1OC (stereo unspecified)	-8	8	0	x	x	x
O=C(O)C1Nc2c(cccc2C(F)(F)F)C2C=CCC12 (stereo unspecified)	x	6	x	x	10	x
Nc1ncc(Br)cc1S(=O)(=O)Nc1cc(C(F)(F)F)cc(C(F)(F)F)c1	32*	0	0	x	4	13
CCc1ccccc1NC(=O)CNC(=O)c1cc(C2CC2)nn1-c1ccccc1	39*	100	1	-2	x	-2
CCCCN1CCC2C=CCC(C(=O)Nc3nccs3)C2C1=O (stereo unspecified)	x	x	x	12	x	x
CCC1=C(OC(=O)N(CC)CC)N2C(=O)OC(=NCCc3c[nH]c4ccccc34)[C@]2(C)C2C1=CCC1C(=O)N(CC(=O)OC)C(=O)C12 (stereo partly specified)	x	x	x	0	x	x
C=CCc1ccc(OCCCNCc2ccccc2)c(OC)c1	31*	4	1	0	2	-5
CCOC(=O)c1c(NCC2CCCO2)c2ccccc2[nH]c1=O (stereo unspecified)	-8	6	-1	6	-3	x
Cc1c(C=O)c(Cl)n(C)c(=O)c1C#N	68*	-1	1	-1	-5	110*
Cc1nnc(N/N=C/c2ccc(Br)cc2)n1N	94*	96	0	x	-10	-13
CCn1c(=O)c(C(=O)CN(C)CC(=O)Nc2cccc(F)c2)c(N)n(Cc2ccccc2)c1=O	30*	6	0	13	x	-16
CC(C)c1nnc(NC(=O)c2c(O)c3cccc4c3n(c2=O)CCC4)s1	10	100	-1	9	2	x
CN1CCS/C1=C\C=C1/SC(=S)N(CC(=O)O)C1=O	30*	x	2	47*	x	13
Cc1ccc(-c2[nH]ncc2C=Nn2c(COc3ccccc3)nc3ccccc3c2=O)cc1	x	x	x	14	x	x
NC(=S)NN=Cc1nccc2c(N)cccc12	64*	x	x	x	x	28
Nc1nc(-c2ccco2)c(-c2ccco2)s1	11	86	0	x	-1	x
COc1cc(C=NN(C)S(=O)(=O)c2ccc(C)cc2)cc([N+](=O)[O-])c1O	x	x	x	15	x	x
SMILES	CCHF vOTU inh-1	Mtb bLac sens	PfHsp40 yeast	Mtb hypoxia rep	RecA intein inh	CCHF vOTU inh-2
CC1CN(C(C)CO)C(=O)c2cccc(NC(=O)C3CC3)c2OC1CN(C)S(C)(=O)=O (stereo unspecified)	x	x	x	7	x	x
COc1ccc2ccccc2c1C1CC(=O)N2CN(Cc3ccco3)CSC2=C1C#N (stereo unspecified)	33*	-4	0	4	4	22
COc1cc(C=CC(=O)OCC(=O)Nc2c(C)n(C)n(-c3ccccc3)c2=O)ccc1OCC#N	x	x	x	2	x	x
CCCCC[C@@H](C)N1C[C@H](COCc2ccccc2)Oc2cc(N3CC[C@@H](N(C)C)C3)ccc2S1(=O)=O	15	x	x	x	x	x
CC(NC(=O)CS(=O)(=O)c1ccccc1)c1ccccc1 (stereo unspecified)	36*	-23	1	7	3	-25
CCOC(=O)c1c(/N=C/c2c(O)n(-c3ccccc3F)c(=S)[nH]c2=O)sc2c1CCCC2	-2	11	2	4	-1	x
CCN(CC)C(=O)CN(c1cc2c(cc1OC)oc1ccccc12)S(=O)(=O)c1ccc(C)cc1	30*	2	1	x	8	-23
Cc1ccc(S(=O)(=O)NN=C2CC(c3ccccc3)Oc3ccccc32)cc1[N+](=O)[O-] (stereo unspecified)	x	x	x	5	x	x
